We go through 13 compounds from PubChem BioAssay.

Unmarked numbers belong to inactive results. The source made the active and inactive calls.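 Rule for the calls, unless noted: active = compounds that lower survival of HCT116 colon cancer cells in the luminescence readout, no numeric limit stated; inactive = the rest.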

A short description of assay [1]: stimulators of insulin release from INS-1E, primary screen, cell-based, 5 mM glucose, NPC library (AID 1117329;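 active = compound raises insulin release from rat beta cells at 5 mM glucose, no numeric limit stated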). Conditions: rat INS-1E insulin secretion, at 10 µM, stronger effect = higher value.
The nature of assay [2]: growth inhibition of GSK3B-pretreated HCT116 cells – cell-based, CellTiter-Glo, 0.2 to 20 µM (AID 1117336;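 active = compounds lowering colon cancer cell viability after pretreatment blocking the GSK3B kinase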). The following applies: HCT116 viability after GSK3B inhibitor, at 20 µM, stronger effect = higher value. A general note: In ATP-based viability assays light output follows the ATP content of the culture.
The nature of assay [3]: inhibition of endothelial tube formation, primary screen, imaging, VEGF stimulated, CD31 staining, tube area, NPC library (AID 1117340;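 active = compound that reduces growth-factor-driven endothelial tube area in a mixed cell culture, no cutoff stated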). Conditions: VEGF-stimulated ADSC/ECFC co-culture, at 10 µM, stronger effect = higher value.
Assay [4] can be described thus: GLP1 release stimulators, primary, NCI-H716, NPC library (AID 1117341;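 active = compound raises GLP1 secretion from the human gut endocrine cells, with no numeric limit stated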). Conditions: NCI-H716 cells, at 10 µM, stronger effect = higher value.
The nature of assay [5]: HCT116 colon cancer cell growth inhibition, primary screen, CellTiter-Glo luminescence, NPC library (AID 1117342). Conditions: at 20 µM (top of the series).
The nature of assay [6]: reduced SW480 viability measured with CellTiter-Glo, NPC library, primary (AID 1117343;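 active = compounds that lower viability of the colon cancer cells in the luminescence readout, with no numeric limit stated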). Conditions: CellTiter-Glo luminescence; at 20 µM (top of the series).
Assay [7] is described as follows: NPC library primary testing for decreased DLD-1 cell viability via CellTiter-Glo (AID 1117346;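 active = compounds that lower survival of DLD-1 colon cancer cells in the luminescence readout, no cutoff given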). Conditions: DLD-1 viability, CellTiter-Glo luminescence; at 20 µM (top of the series).
Assay [8] has as its target 6-phosphogluconate dehydrogenase, decarboxylating (Homo sapiens) (UniProt P52209). Description: inhibition of human phosphogluconate dehydrogenase – biochemical, recombinant enzyme, NADPH absorbance, primary screen (AID 1159550;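 active = at least 20% inhibition of 6-phosphogluconate dehydrogenase activity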). The following applies: recombinant 6PGD, NADPH absorbance 341 nm; at 10 µM; stronger effect = higher value.

Sequence of 6-phosphogluconate dehydrogenase, decarboxylating (Homo sapiens) (P52209 whole entry, looked up): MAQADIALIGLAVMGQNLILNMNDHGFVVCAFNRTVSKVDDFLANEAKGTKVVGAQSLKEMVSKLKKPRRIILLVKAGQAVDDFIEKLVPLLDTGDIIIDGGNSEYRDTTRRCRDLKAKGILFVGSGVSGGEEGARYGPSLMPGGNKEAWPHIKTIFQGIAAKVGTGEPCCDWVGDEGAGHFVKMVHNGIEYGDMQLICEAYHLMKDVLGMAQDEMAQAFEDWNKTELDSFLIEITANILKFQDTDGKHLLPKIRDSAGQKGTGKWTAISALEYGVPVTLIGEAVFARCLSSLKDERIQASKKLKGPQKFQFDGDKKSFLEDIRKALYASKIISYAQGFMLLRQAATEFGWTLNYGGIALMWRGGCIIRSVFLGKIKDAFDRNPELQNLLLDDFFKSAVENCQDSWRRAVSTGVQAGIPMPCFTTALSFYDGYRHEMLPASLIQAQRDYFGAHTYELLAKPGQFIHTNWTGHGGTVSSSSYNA

Turning to `Cc1[nH]c(C)c(Cl)c(=O)c1Cl`, the insulin secretion stimulation in assay [1] was -1.1%. Moreover, in assay [2], the viability decrease is 10.2%. Besides, the tube area decrease in assay [3] is -15.3%. Moreover, the GLP1 secretion stimulation in assay [4] was 0.1%. The inhibition of viability in assay [5] is 6.55%. Besides, the viability decrease (inhibition) in assay [6] is 29%; in assay [7], 11.2%. The inhibition in assay [8] is -15%.
Take `Nc1ccc(N=Nc2ccccc2)c(N)n1`: the insulin secretion stimulation in assay [1] is 0.5%. For the same compound, the viability decrease in assay [2] is 43.4%. In assay [3], the tube area decrease is 36.8%. The GLP1 secretion stimulation in assay [4] is -4.7%. Further, the inhibition of viability in assay [5] was 29%. For the same compound, the viability decrease (inhibition) is 31.9% in assay [6] and 16% in assay [7]. Besides, in assay [8], the inhibition is 3.23%.
On to `O=C(O)c1ccccc1Nc1cccc(C(F)(F)F)c1`, for which, in assay [1], the insulin secretion stimulation is 0.1%. For the same compound, in assay [2], the viability decrease is 91.3% (active). In assay [3], the tube area decrease is 47.5% (active). Also, the GLP1 secretion stimulation in assay [4] was 9.5%. For the same compound, in assay [5], the inhibition of viability was 66.3% (active). For the same compound, the viability decrease (inhibition) in assay [6] is 70.1% (active); in assay [7], 78.8% (active). Also, the inhibition in assay [8] is 2.7%.
Turning to `CCOC(=O)OC(C)OC(=O)[C@@H]1N2C(=O)[C@@H](NC(=O)[C@H](N)c3ccccc3)[C@H]2SC1(C)C` (some centres undefined), the insulin secretion stimulation in assay [1] is 0.3%. The viability decrease in assay [2] is -28.2%. Also, the tube area decrease in assay [3] is 5.9%. In addition, the GLP1 secretion stimulation in assay [4] was -3.1%. In assay [5], the inhibition of viability is -1.7%. Moreover, the figures for the viability decrease (inhibition) in assay [6] and in assay [7] were -35.9% and -10.2%, respectively. Moreover, the inhibition in assay [8] was -1.65%.
In the case of `CCCCCCOc1ccccc1C(N)=O`, the insulin secretion stimulation in assay [1] is -0.6%. Moreover, the viability decrease in assay [2] is -31.8%. Further, in assay [3], the tube area decrease was -2.6%. For the same compound, the GLP1 secretion stimulation in assay [4] is -2.8%. Besides, the inhibition of viability in assay [5] is 19.5%. Moreover, the viability decrease (inhibition) in assay [6] was 36.2%; in assay [7], 11.6%. In addition, the inhibition in assay [8] is -1.25%.
Consider `CC(=O)O[C@]1(C(C)=O)CC[C@H]2[C@@H]3C=C(Cl)C4=CC(=O)[C@@H]5C[C@@H]5[C@]4(C)[C@H]3CC[C@@]21C`, for which the insulin secretion stimulation in assay [1] is -1.4%. In assay [2], the viability decrease is 16%. The tube area decrease in assay [3] is 10.1%. Moreover, the GLP1 secretion stimulation in assay [4] is 1.2%. Besides, in assay [5], the inhibition of viability was 29.2%. The results for the viability decrease (inhibition) in assay [6] and in assay [7] were 48.9% and -4.3%, respectively. The inhibition in assay [8] was -7.53%.
In the case of `CCOC(=O)C(C)(C)Oc1ccc(Cl)cc1`, the insulin secretion stimulation in assay [1] is -0.8%. In assay [2], the viability decrease was -28.2%. Moreover, the tube area decrease in assay [3] is -5.8%. Also, the GLP1 secretion stimulation in assay [4] is -1.1%. For the same compound, the inhibition of viability in assay [5] was -9.77%. Also, the viability decrease (inhibition) was 7.5% in assay [6] and -40.7% in assay [7]. The inhibition in assay [8] was -1.28%.
Consider `C=CCc1ccc(O)c(OC)c1`, for which, in assay [1], the insulin secretion stimulation is 4.7%. Also, in assay [2], the viability decrease was 22.5%. The tube area decrease in assay [3] was -3.7%. Further, the GLP1 secretion stimulation in assay [4] is 2.4%. In assay [5], the inhibition of viability is 3.77%. For the same compound, the viability decrease (inhibition) in assay [6] is -11.7%; in assay [7] it was -4.6%. Moreover, in assay [8], the inhibition is -3.83%.
For `Clc1ccc(C(c2ccccc2Cl)C(Cl)Cl)cc1` (centres undefined), the insulin secretion stimulation in assay [1] was 1.4%. The viability decrease in assay [2] was 46.6%. Besides, in assay [3], the tube area decrease is 6.6%. Also, the GLP1 secretion stimulation in assay [4] was 15.5%. For the same compound, the inhibition of viability in assay [5] is 88.6% (active). Moreover, the viability decrease (inhibition) in assay [6] was 84.4% (active); in assay [7] it was 99.5% (active). Also, in assay [8], the inhibition was 5.07%.
`CN1CCN(C(c2ccccc2)c2ccccc2)CC1`: the insulin secretion stimulation in assay [1] is 5.5%. In addition, the viability decrease in assay [2] was -48%. The tube area decrease in assay [3] is 22.5%. Besides, the GLP1 secretion stimulation in assay [4] is 2.2%. Further, the inhibition of viability in assay [5] is 7.1%. The viability decrease (inhibition) was 4.5% in assay [6] and -11.9% in assay [7]. For the same compound, in assay [8], the inhibition was -2.54%.
In the case of `CC(=O)Nc1ccccc1`, the insulin secretion stimulation in assay [1] was 1%. Further, in assay [2], the viability decrease was -5.1%. Besides, in assay [3], the tube area decrease was -10.1%. The GLP1 secretion stimulation in assay [4] is 2.1%. Further, the inhibition of viability in assay [5] was 2.3%. Besides, the viability decrease (inhibition) in assay [6] was 25.2%; in assay [7] it was 3.55%. For the same compound, the inhibition in assay [8] is -5.03%.
For the compound `CC1(C)NC(=O)N(c2ccc([N+](=O)[O-])c(C(F)(F)F)c2)C1=O`, the insulin secretion stimulation in assay [1] was 0.7%. Besides, the viability decrease in assay [2] is -16.7%. Further, in assay [3], the tube area decrease is 6.9%. In addition, in assay [4], the GLP1 secretion stimulation is -1.4%. The inhibition of viability in assay [5] is 8.8%. Further, the viability decrease (inhibition) is 18.3% in assay [6] and -16.7% in assay [7]. Also, in assay [8], the inhibition is 9.97%.
For the compound `C=CCc1ccccc1OCC(O)CNC(C)C` (centres undefined), the insulin secretion stimulation in assay [1] is 2.2%. In assay [2], the viability decrease was -6.8%. For the same compound, the tube area decrease in assay [3] was -1.1%. For the same compound, in assay [4], the GLP1 secretion stimulation was 1.4%. Besides, the inhibition of viability in assay [5] is 34.3%. For the same compound, the viability decrease (inhibition) is 27.3% in assay [6] and 12% in assay [7]. The inhibition in assay [8] is -12.3%.

One may read the inhibition as the change of the read-out against control, counted positive when it falls.
